Only some compounds are listed: those with a hit (about 3.1% of all), similar ones and a draw of the others.
miR122 inh – blocks miR-122 activity in Huh7 sensor cells; activation (reporter increase), % at 12.5 µM; Huh7 miR-122 Renilla luciferase sensor, 48 h; neutral wells = 0, positive control = 100; 340,000 compounds, 0.3% hits;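 active = mean replicate activation score at least 90 and every replicate individually at or above 90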;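 also: higher luciferase means less miR-122 activity so hits act as miR-122 inhibitors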
PAX8 inh HTS – lowers PAX8-driven luciferase in RMG-I cells | inhibition, % at 12.6 µM | 360,000 compounds, 1.2% hits | RMG-I TPO-luciferase reporter, SteadyGlo, 24 h;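 active = mean replicate inhibition at least 60% with every replicate also reaching 60%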;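 also: luciferase light reporting Pax8 driven TPO promoter activity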
Env fusion inh – inhibitors of HIV Env-mediated cell fusion | inhibition, % at 12.3 µM | 360,000 compounds, 1.1% hits | HeLa-JRFL Env/CEM21 cell fusion, luciferase;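 active = mean replicate inhibition score of at least 50 and every replicate individually at or above 50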
Statin myotox sup – suppressors of simvastatin-induced myotoxicity in C2C12 myotubes; ATP luminescence, 48 h; scaled: DMSO 0, geranylgeraniol control 100; rescue of ATP level, % at 7.49 µM; 330,000 compounds, 0.78% hits; AID 602340;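 active = mean ATP rescue above about 67%, or every replicate alone reaching that limit, limit read from the data, passing the limit was not always enough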;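 also: myotubes were challenged with 10 µM simvastatin during compound exposure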
GSIS activator – GLuc luminescence reporter in INS-1E cells, primary screen for activators of glucose-dependent secretion of insulin; 370,000 compounds, 0.61% hits; activation, % at 16.6 µM; INS-1E GLuc reporter insulin secretion, 2-3 h;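 active = lowest replicate activation of at least 40%, so every replicate reaches that level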
EWS-Fli inh – EWS/Fli transcriptional activity inhibition | AID 651661 | A673 NR0B1-luciferase reporter, viability-normalised | 350,000 compounds, 0.67% hits | inhibition, % at 12.6 µM;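 active = mean inhibition of at least 50% after viability correction, with every replicate also passing that limit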;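 also: firefly luciferase signal divided by Alamar Blue viability fluorescence both relative to DMSO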
A number is an active result; – = inactive; · = no result shown; ! = not confirmed by another sample; [ ] = remark or other dose.

SMILES | miR122 inh | PAX8 inh HTS | Env fusion inh | Statin myotox sup | GSIS activator | EWS-Fli inh
Cc1cccc(N2C(=O)N3[C@H](c4ccc(F)cc4)[C@@H]4C(=O)N(C5CCCCC5)C(=O)[C@@H]4[C@]3(Cc3ccc(Cl)cc3)C2=O)c1 | – | – | 91 | – | – | –
Cc1nc2ccc(N)cc2c(=O)n1Cc1ccc(Cl)cc1 | – | · | – | – | · | ·
COCCCn1c(=O)/c(=C\c2ccc(OC(F)F)c(OC)c2)s/c1=C(/C#N)C(N)=O | · | – | – | · | – | –
C[C@@H]1CN([C@@H](C)CO)C(=O)Cc2cc(N(C)C)ccc2O[C@H]1CN(C)S(=O)(=O)c1cn(C)cn1 | – | – | – | – | – | –
C[C@H]1CN([C@@H](C)CO)C(=O)Cc2cc(NC(=O)Nc3ccccc3)ccc2O[C@H]1CN(C)Cc1ccc(Cl)c(Cl)c1 | – | – | – | – | – | –
O=S(=O)(Nc1ccc(Cl)cc1)c1ccc2c(c1)CCO2 | 122.6 | – | – | · | – | –
O=C(CN1CCN(S(=O)(=O)c2ccc(Cl)cc2)CC1)Nc1ccc2c(c1)OCCO2 | – | · | · | – | – | ·
Cc1ccc(S(=O)(=O)N(CC(=O)NCCC2=CCCCC2)Cc2ccccc2)cc1 | – | · | 104 | – | · | ·
C[C@H]1CCCCO[C@@H](CN(C)Cc2ccc(C(F)(F)F)cc2)[C@@H](C)CN([C@@H](C)CO)C(=O)c2cc(NC(=O)c3ccccc3)ccc2O1 | – | 87.3 | 68.9[16.7 µM] | · | – | –
Cc1noc(C)c1S(=O)(=O)Nc1ccc2c(c1)C(=O)N([C@@H](C)CO)C[C@@H](C)[C@H](CN(C)C(=O)Nc1ccc(C(F)(F)F)cc1)OCCCC[C@@H](C)O2 | – | 66 | – | · | – | –
CCC(=O)N[C@@H]1C[C@@H]2O[C@H](CO)CC[C@@H]2O[C@@H]1CCc1ccc(-c2cccc(OC)c2)cc1 | · | · | · | · | · | –
O=C(Cc1ccc(Nc2nc3ccc(Br)cc3[nH]2)cc1)NCCc1cccs1 | · | – | 60.8 | – | – | –
COc1ccc(NC(=O)Cc2c(SC)c3ccccc3n2Cc2ccccc2)cc1 | · | – | – | · | 97 | ·
CCOc1ccc(S(=O)(=O)N2CCCC2)c2ccccc12 | · | – | – | – | – | –
Cc1cc(C)nc(NC(N)=NCCc2ccccc2)n1 | · | – | – | – | · | –
C[C@H](CO)N1C[C@H](C)[C@H](CN(C)C(=O)Nc2ccccc2)Oc2ccc(NC(=O)Nc3ccc(F)cc3)cc2C1=O | – | · | – | – | – | –
CCn1nnc2cc(C(=O)NCCc3ccccc3F)ccc21 | · | – | – | – | – | 56.2
C[C@@H]1CCCCO[C@H](CN(C)C(=O)c2ccccc2)[C@H](C)CN([C@H](C)CO)C(=O)c2cc(NS(=O)(=O)c3cccs3)ccc2O1 | – | – | – | – | – | –
CN(c1ccc(F)cc1)S(=O)(=O)c1ccc(Cl)c(C(=O)NCC2CCCO2)c1 (configuration not stated) | – | · | – | – | 43 | –
CCC(c1nnnn1-c1ccc2c(c1)OCCO2)N1CCc2ccccc2C1 (configuration not stated) | · | – | – | · | 55 | –
C[C@@H]1CCCCO[C@@H](CN(C)C(=O)C2CCCCC2)[C@H](C)CN([C@H](C)CO)C(=O)c2cc(NS(=O)(=O)c3ccc(Cl)cc3)ccc2O1 | – | 79 | – | · | – | –
CCNC(=O)N(CC)C[C@H]1N[C@@](C)(C(=O)OC)[C@H]2C(=O)N(Cc3ccccc3)C(=O)[C@@H]12 | – | – | – | – | – | –
C[C@H](CO)N1C[C@H](C)[C@@H](CN(C)Cc2ccccc2)Oc2c(NC(=O)C3CC3)cccc2C1=O | 91! | – | – | – | – | –
C[C@@H]1CN([C@@H](C)CO)C(=O)c2cc(NS(=O)(=O)c3cccs3)ccc2O[C@H]1CN(C)Cc1ccc(Cl)c(Cl)c1 | – | – | – | – | – | –
COc1ccccc1Nc1c2c(nc3ccc(N)cc13)CCCC2 | · | – | – | · | 65 | –
O=[N+]([O-])c1ccc(Sc2nc3ccccc3o2)c([N+](=O)[O-])c1 | – | · | · | – | – | 63
CCCCCCN(C(=O)CCCCCN1C(=O)NC(c2cccc([N+](=O)[O-])c2)C(C(=O)OCc2ccccc2)=C1C)C(C(=O)NCCCC)c1ccc(OCC(=O)OC)c(C(=O)OC)c1 (configuration not stated) | · | – | – | · | – | 69
CC(=O)N(C)C[C@H]1Oc2cc(C#CC(C)C)ccc2S(=O)(=O)N([C@H](C)CO)C[C@@H]1C | – | · | – | – | – | –
CN1CCN(C(=O)C[C@@H]2CC[C@H]3[C@@H](COC[C@H](O)CN3C(=O)Nc3cc(Cl)cc(Cl)c3)O2)CC1 | – | – | · | – | – | –
CN(C)C(=O)[C@H]1[C@H](CO)[C@H]2Cn3c(ccc(C4=CCCC4)c3=O)[C@H]2N1C(=O)c1ccccc1F | · | – | – | – | – | –

Screening results as filed in PubChem BioAssay.
